Assay results: ChEMBL document CHEMBL3988442, “University of Dundee, Small-Polar-MMV Screening Library” (2021)
About 13,000 (27%) of roughly 48,000 compounds showed an effect of 50% or more. The list shows a part of the results.

Test system: Wolbachia pipientis
Test: Anti-Wolbachia Cell-Based Screen
Format: functional
Set-up: scale not given: in the data most compounds retested in dose-response had high values
Settings: 5 µM

Compared with `CCc1nn(C)c(CC)c1CNC(=O)Nc1cccc2c1CCN2C`, `CCCn1ccc2cc(NC(=O)NCCn3cnnc3CC)ccc21` is lower in “Percent Effect” value: -5.732% for the first, -13.76% for the second.

Compared with `O=C1CCC2(CCN(CCSc3ccccc3)CC2)CN1CCCO`, `O=C1CCC2(CCOC2)CN1Cc1ccc2nsnc2c1` (centres undefined) is higher in “Percent Effect” value: -17.17% for the first, -12.42% for the second.

Compared with `CC(CNC(=O)N1CCS(=O)(=O)CC1)Cc1cccs1` (centres undefined), `Cc1nc(C(=O)N2CCN(C(C)c3ccccc3F)CC2)cs1` (centres undefined) is lower in “Percent Effect” value: 21.62% for the first, -7.061% for the second.

Going from `Cc1nnc(C(C)NCC2(c3c(F)cccc3F)CCCC2)o1` (centres undefined) to `Cc1ccc(N2CCC3(CCN(Cc4csc(C)n4)C3=O)C2)nn1` (centres undefined), the “Percent Effect” value rises from 5.955% to 95.91%.

Going from `O=C(NCc1cc(=O)n2c(n1)CN(CC1CCOC1)CCC2)C1CC1.O=C(O)C(F)(F)F` (centres undefined) to `COCC(=O)NCc1cc(=O)n2c(n1)CN(CC1CC1)CCC2.O=C(O)C(F)(F)F`, the “Percent Effect” value rises from -7.493% to 83.83%.

Compared with `COCC(=O)NCc1cc(=O)n2c(n1)CN(Cc1ccccc1)CCC2.O=C(O)C(F)(F)F`, `COc1ccc(CN2CCn3cc(CNC(=O)CC4CC4)nc3C2)cc1.O=C(O)C(F)(F)F` is lower in “Percent Effect” value: 93.29% for the first, -3.28% for the second.

Compared with `COc1ccc(CN2CCn3cc(CNC(=O)C4CCC4)nc3C2)cc1.O=C(O)C(F)(F)F`, `Fc1ccc(CN2CCC3(CCN(Cc4nccs4)CC3)C2)cc1.O=C(O)C(F)(F)F.O=C(O)C(F)(F)F` is lower in “Percent Effect” value: -6.087% for the first, -8.456% for the second.

First: Cc1ccc(C(C)(O)CNC(=O)c2sccc2OC(F)F)o1 (centres undefined)
Second: CC(C)(O)CSCCNC(=O)c1cc(F)ccc1F
The “Percent Effect” value of the first is lower: -15.69% for the first, 5.192% for the second.

First: CCS(=O)(=O)NCC1OCCc2cn(CC3CCOCC3)nc21 (centres undefined)
Second: CN1Cc2nnc(C3CCOCC3)n2C(Cc2c[nH]cn2)C1 (centres undefined)
The “Percent Effect” value of the first is lower: -7.17% for the first, -4.297% for the second.

Going from `O=C1N(c2ccccc2)Cc2nc(=O)[nH]n21` to `Cc1nc(C(=O)Nc2cc(N3CCNC3=O)ccc2Cl)cs1`, the “Percent Effect” value falls from 8.633% to -12.33%.

Compared with `CC(C)Sc1ncccc1C(=O)NCc1ccc(O)cc1`, `CC(C)Sc1ncccc1C(=O)NCc1ccc(CS(C)(=O)=O)cc1` is lower in “Percent Effect” value: 102.9% for the first, 3.251% for the second.

First: CSc1ncccc1C(=O)NCCC(O)c1ccco1 (centres undefined)
Second: CC(C)Sc1ncccc1C(=O)NCc1ccoc1
The “Percent Effect” value of the first is lower: -7.347% for the first, 124.5% for the second.

Going from `O=C(c1cccnc1N1CCN(Cc2ccoc2)CC1)N1CCCCC1` to `COc1ccnc(N2CCN(C(=O)c3csc(C4CC4)n3)CC2)n1`, the “Percent Effect” value rises from 11.57% to 22.41%.

First: CC(C)Nc1ncccc1C(=O)NCc1ccnn1C
Second: CC(C)Cn1cncc1CNC(=O)c1cccc(CC2CCNCC2)c1
The “Percent Effect” value of the first is lower: -5.174% for the first, 4.276% for the second.

Compared with `Cc1c[nH]c(CN(C)C(=O)C2CC(=O)N(Cc3ccncc3)C2)n1` (centres undefined), `Cc1ccc(Cl)cc1NC(=O)C1CC(=O)N(Cc2ccccn2)C1` (centres undefined) is higher in “Percent Effect” value: -14.3% for the first, -6.487% for the second.

First: CN1CCC(N(C)C[C@H]2CC[C@@H](Cc3ccc4occc4c3)O2)CC1
Second: Cc1ccc(CS(=O)(=O)N2CC[C@H]3[C@H]2CCN3C)cc1
The “Percent Effect” value of the first is lower: -18.26% for the first, 6.881% for the second.

Compared with `Cc1nc(CN2CCC3(CCCN(C(=O)c4cnccn4)C3)C2)cs1.O=C(O)C(F)(F)F` (centres undefined), `Cc1nc(CN2CCC3(CCN(C(=O)c4ccoc4C)CC3)C2)cs1.O=C(O)C(F)(F)F` is higher in “Percent Effect” value: -5.513% for the first, 2.621% for the second.

First: COc1cc(N2CCC3(CCN(Cc4csc(C)n4)C3)CC2)ncn1.O=C(O)C(F)(F)F
Second: COc1cc(N2CCC3(CCN(Cc4csc(C)n4)C3=O)C2)ncn1.O=C(O)C(F)(F)F (centres undefined)
The “Percent Effect” value of the first is lower: 133.8% for the first, 173.5% for the second.

Going from `Cc1nc(CN2CCC3(CCN(c4ncc(F)cn4)C3)C2=O)cs1.O=C(O)C(F)(F)F` (centres undefined) to `Cc1cnc(N2CCC3(CCN(Cc4csc(C)n4)C3=O)C2)nc1.O=C(O)C(F)(F)F` (centres undefined), the “Percent Effect” value rises from -4.043% to 101.3%.

Going from `Cc1cnc(N2C[C@H]3CN(Cc4csc(C)n4)C(=O)[C@H]3C2)nc1.O=C(O)C(F)(F)F` to `Cc1nc(CN2CC3(CCN(c4ncc(F)cn4)C3)CC2=O)cs1.O=C(O)C(F)(F)F` (centres undefined), the “Percent Effect” value rises from -0.6865% to 22.92%.

Going from `Cc1ccc(N2CCC3(CCN(Cc4csc(C)n4)CC3)CC2)nn1` to `Cc1ccc(N2CCC3(CCN(Cc4nccs4)CC3)CC2)nn1`, the “Percent Effect” value rises from -10.89% to 5.38%.

Going from `Cc1cnc(N2CCCC3(CCN(Cc4csc(C)n4)C3=O)C2)nc1.O=C(O)C(F)(F)F.O=C(O)C(F)(F)F` (centres undefined) to `Cn1ccnc1CN1CCC2(CC1)CN(c1ccccn1)CCO2.O=C(O)C(F)(F)F.O=C(O)C(F)(F)F`, the “Percent Effect” value rises from -16.03% to -7.538%.

Going from `Cc1ncsc1C(=O)NCC1CCC2(CCNCC2)CO1.Cl` (centres undefined) to `Cc1nc(CN2CCCC(c3cc(C(N)=O)[nH]n3)C2)oc1C` (centres undefined), the “Percent Effect” value rises from -19.17% to 110.2%.

First: CCc1cc(NCc2cc(CC(C)C)on2)n2nccc2n1
Second: COc1ccc2c(ccn2CC(=O)Nc2n[nH]c(C(C)C)n2)c1
The “Percent Effect” value of the first is lower: -11.32% for the first, 99.9% for the second.

Compared with `O=C(c1cnccn1)N1CCn2cnc(COCC3CC3)c2C1`, `Cc1cnc(C(=O)N2CCNCC2C(=O)NCc2ccncc2)cn1` (centres undefined) is lower in “Percent Effect” value: -16.54% for the first, -22.4% for the second.

Going from `COc1cc(N2CCC3(CCN(Cc4nccs4)CC3)C2)ncn1.O=C(O)C(F)(F)F` to `O=C(O)C(F)(F)F.O=C(O)C(F)(F)F.c1csc(CN2CCC3(CC2)CCN(CC2CCOCC2)C3)n1`, the “Percent Effect” value falls from 189% to -8.285%.

Going from `COc1cc(N2CCC3(CC(=O)N(Cc4csc(C)n4)C3)C2)ncn1` (centres undefined) to `COc1cccc(N2CC3(CCN(c4cc(OC)ncn4)C3)CC2=O)c1` (centres undefined), the “Percent Effect” value falls from 116.5% to -36.15%.

Going from `COc1ccc2c(ccn2CCC(=O)O)c1` to `COc1ccc2c(ccn2CCC(=O)Nc2nc[nH]n2)c1`, the “Percent Effect” value rises from -1.885% to 112.1%.

First: COc1ccc2c(ccn2CC(=O)N2CCCC2c2cnn(C)c2)c1 (centres undefined)
Second: COCCn1cc(C(=O)N2CCCC2c2cccc(F)c2)ccc1=O (centres undefined)
The “Percent Effect” value of the first is lower: 0.9225% for the first, 1.276% for the second.

Going from `COc1ccc2c(ccn2CCC(=O)Nc2ccc(C(N)=O)cc2)c1` to `COc1ccc2c(ccn2CCC(=O)Nc2n[nH]c(C(C)C)n2)c1`, the “Percent Effect” value falls from 111.4% to 80.39%.

Compared with `Cc1ccc2c(ccn2CCC(=O)NC[C@@H]2CCCN3CCCC[C@H]23)c1`, `NC(=O)c1ccc(NC(=O)CCN2CCCC(N3CCCC3)C2)cc1` (centres undefined) is higher in “Percent Effect” value: -8.382% for the first, -7.492% for the second.

Going from `CCOC(C)C(=O)Nc1ccc2c(ccn2CC)c1` (centres undefined) to `CCOCCOC(C)C(=O)Nc1ccc2c(ccn2CC)c1` (centres undefined), the “Percent Effect” value rises from -6.658% to -1.618%.

First: CC(Cn1cncn1)NC(=O)c1cn(Cc2ccccc2F)nn1 (centres undefined)
Second: O=C(NCCn1ccnc1)C1COCC(=O)N1Cc1ccccc1 (centres undefined)
The “Percent Effect” value of the first is higher: 8.945% for the first, -11.36% for the second.

First: CCNC(=O)NCC(CC)(OC)c1ccccc1 (centres undefined)
Second: CNC(=O)c1cccc(Nc2cnn(C)c2)c1
The “Percent Effect” value of the first is higher: 2.354% for the first, -6.81% for the second.

Going from `CC1N(c2cnn(C)c2)C(=O)COC12CCN(c1ccccn1)CC2.O=C(O)C(F)(F)F` (centres undefined) to `CC1N(c2cnn(C)c2)C(=O)COC12CCN(c1ncccn1)CC2.O=C(O)C(F)(F)F` (centres undefined), the “Percent Effect” value falls from 138.6% to 116.4%.

Compared with `O=C(O)C(F)(F)F.O=C1COC2(CCN(c3ccccn3)CC2)CN1`, `O=C(O)C(F)(F)F.O=C1COC2(CCN(c3ncccn3)CC2)CN1` is higher in “Percent Effect” value: -3.085% for the first, 1.956% for the second.

Going from `CN1C(=O)CC(c2ccncc2)C12CCN(c1ncccn1)CC2.O=C(O)C(F)(F)F` (centres undefined) to `Fc1ccc(N2CCOC3(COCCN(c4ncccn4)C3)C2)cc1.O=C(O)C(F)(F)F` (centres undefined), the “Percent Effect” value rises from -40.6% to 20.84%.

Going from `CN(C)C(=O)N1CCC2(CC1)CNc1ccc(F)cc12.Cl` to `CNc1nc(C(=O)N2CCC3(CCCN(C)C3=O)C2)cs1` (centres undefined), the “Percent Effect” value falls from -3.877% to -18.85%.

Compared with `CNC(=O)c1cccc(C2CNCCN2C(C)=O)c1` (centres undefined), `CNC(=O)c1cccc(C2CNCCN2C(=O)c2ccn(C)n2)c1` (centres undefined) is higher in “Percent Effect” value: -19.14% for the first, 140.8% for the second.

Going from `CNC(=O)NC(=O)CN1CCC(c2cccc(F)c2)C1` (centres undefined) to `CNC(=O)c1cccc(C2CNCCN2C(=O)c2cccc(F)c2)c1.Cl` (centres undefined), the “Percent Effect” value rises from -6.233% to 87.98%.

First: CNC(=O)c1cccc(C2CNCCN2C(=O)C2CCNCC2)c1 (centres undefined)
Second: Cc1nc2c(c(=O)n1C)CCN(C(=O)CCc1ccccc1O)CC2
The “Percent Effect” value of the first is higher: 105.9% for the first, -32.69% for the second.

Going from `CC(=O)Nc1ncc(S(=O)(=O)N2CCCC(C)C2)s1` (centres undefined) to `Cc1cnc(CN2CCCC(c3cc(C(N)=O)[nH]n3)C2)o1` (centres undefined), the “Percent Effect” value rises from -1.419% to 1.908%.

First: CN(C)C(=O)CN1CCOCC2(C1)CN(c1ncc(F)cn1)CCO2.O=C(O)C(F)(F)F (centres undefined)
Second: CN(C)C(=O)CN1CCOCC2(CCN(c3ncc(F)cn3)CC2)C1.O=C(O)C(F)(F)F
The “Percent Effect” value of the first is higher: 98.39% for the first, 94.37% for the second.

First: O=C(O)C(F)(F)F.c1cnc(N2CCOCC3(C2)CN(c2nccs2)CCO3)nc1 (centres undefined)
Second: CN(C)C(=O)CN1CCOCC2(CCN(CC3CCOC3)CC2)C1.O=C(O)C(F)(F)F.O=C(O)C(F)(F)F (centres undefined)
The “Percent Effect” value of the first is lower: -52.69% for the first, -17.88% for the second.

First: CN(C)C(=O)CN1CCOCC2(CCN(CC3CCOCC3)CC2)C1.O=C(O)C(F)(F)F.O=C(O)C(F)(F)F
Second: CC(C)(C)C1CCC(NCCN2CCOCC2)CC1 (centres undefined)
The “Percent Effect” value of the first is higher: 8.025% for the first, -13.34% for the second.

Compared with `Cc1nc(C(=O)N2CCN(c3ccc(Cl)c(Cl)c3)CC2)cs1`, `CNc1nc(C(=O)N2CCN(c3ccc(Cl)c(Cl)c3)CC2)cs1` is lower in “Percent Effect” value: 99.9% for the first, 91.42% for the second.

First: CCc1nnc(CN2CCCC(c3cc(C(N)=O)[nH]n3)C2)o1 (centres undefined)
Second: Cc1nnc(CN2CCCC(c3cc(C(N)=O)[nH]n3)C2)o1 (centres undefined)
The “Percent Effect” value of the first is higher: 123.6% for the first, -6.189% for the second.

First: CC(C)(C)c1nnc(CN2CCCC(c3cc(C(N)=O)[nH]n3)C2)o1 (centres undefined)
Second: CC(C)c1nnc(CN2CCCC(c3cc(C(N)=O)[nH]n3)C2)o1 (centres undefined)
The “Percent Effect” value of the first is lower: 1.877% for the first, 107% for the second.

Compared with `CC(C)c1cnc(CN2CCCC(c3cc(C(N)=O)[nH]n3)C2)o1` (centres undefined), `Cc1cc(C2CCCN(Cc3ncc(C(C)C)o3)C2)n[nH]1` (centres undefined) is lower in “Percent Effect” value: 94.99% for the first, 8.603% for the second.

`CCc1nnc(CN2CCCC(c3cc(C(F)(F)F)[nH]n3)C2)o1` (centres undefined) was tested, and the “Percent Effect” value was -1.93%.
